Test results taken from PubChem BioAssay AID2013 (Sanford-Burnham Center for Chemical Genomics, 2009).
Hit rate of the full screen: of about 290,000 compounds, about 370 (0.13%) were called active. This is one part of a sample in which actives are shown more often than they occur.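 How the source made its calls: active means spots per cell inhibited over 60%, with over 100 cells counted and total cytoplasm intensity under 500,000; inconclusive means wells with under 100 cells, flagged as likely toxic; inactive means the rest.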 Potency and affinity values are given separately.

Each compound was assayed against G-protein coupled receptor 55 (Homo sapiens) (UniProt Q9Y2T6) (assay: GPR55 antagonists blocking LPI-driven arrestin recruitment, primary screen, imaging, U2OS, beta-arrestin-GFP, LPI agonist (AID 2013;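 further: U2OS cells stably carrying GPR55 and arrestin-GFP stimulated by 5 µM LPI near EC80; imaged beta-arrestin-GFP aggregate spots per cell after agonist stimulation; plate controls were LPI-stimulated DMSO wells for no effect and DMSO wells without LPI for full effect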)). Settings: U2OS GPR55 beta-arrestin-GFP translocation imaging, LPI antagonism; at 10 µM; hits give high values.
Chain of G-protein coupled receptor 55 (Homo sapiens) (Q9Y2T6 whole entry, looked up): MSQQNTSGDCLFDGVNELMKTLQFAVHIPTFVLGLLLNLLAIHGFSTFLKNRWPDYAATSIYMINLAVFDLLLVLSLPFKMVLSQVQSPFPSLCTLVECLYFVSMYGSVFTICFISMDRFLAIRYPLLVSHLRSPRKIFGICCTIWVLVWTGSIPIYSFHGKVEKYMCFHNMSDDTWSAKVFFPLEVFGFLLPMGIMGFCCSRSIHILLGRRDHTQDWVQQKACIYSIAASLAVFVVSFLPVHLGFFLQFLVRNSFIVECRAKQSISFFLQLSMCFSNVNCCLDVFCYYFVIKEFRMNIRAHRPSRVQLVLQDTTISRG
In the case of `N/C(=N\O)c1ccccc1N1CCCCC1`, the inhibition was -5% (inactive).
With `COc1ccc(S(=O)(=O)Nc2ccc(S(=O)(=O)Nc3ccc(F)cc3)cc2)cc1C` the inhibition was 17.8% (inactive).
For `O=C(c1cc2cc(Br)ccc2o1)N1CCN(c2ccccc2)CC1`, the inhibition was 5.9% (inactive).
For `COc1ccc(-c2csc(Nc3cccc(C)n3)n2)cc1C`, the inhibition was 13.8% (inactive).
With `CC(C)(C)OC(=O)[C@H](Cc1ccccc1)NC(=O)c1nc[nH]c1C(=O)N1CCN(C(=O)OC(C)(C)C)CC1` the inhibition was 4.7% (inactive).
`O=C(O)c1ccc2c(c1)S(=O)(=O)N=C1CCCCCN12` was tested, and the inhibition was 16.8% (inactive).
`COc1cccc(OC)c1C1=NC(C)(C)CO1` was tested, and the inhibition was 6.1% (inactive).
`O=C(Nc1ccc(-n2cnnn2)cc1)C(c1ccccc1)c1ccccc1` was tested, and the inhibition was 6.3% (inactive).
For `CC1CC(N(C(=O)c2ccc(Cl)cc2)c2ccccc2)c2ccccc2N1C(=O)c1ccco1` (stereo unspecified), the inhibition was 10.9% (inactive).
With `O=C(COc1ccc(Cl)cc1Cl)Nc1ccc(S(=O)(=O)NC2=NCCCCC2)cc1` the inhibition was 3.6% (inactive).
`O=S(=O)(Nc1ccc(Cc2ccncc2)cc1)c1ccc(Cl)cc1` was tested, and the inhibition was -2.3% (inactive).
For `Cc1ccc(NC(=S)NNC(=O)c2c([N+](=O)[O-])c(C)nn2C)cc1`, the inhibition was -1.6% (inactive).
In the case of `CC(=O)N(c1ccccc1)C1CCCC1`, the inhibition was 3.9% (inactive).
In the case of `COc1cccc(N2CCN(c3ncnc4c3[nH]c3ccc(F)cc34)CC2C)c1` (stereo unspecified), the inhibition was 91.8% (active).
In the case of `O=C(O)C1C(C(=O)O)C1(c1ccccc1)c1ccccc1` (stereo unspecified), the inhibition was -6.8% (inactive).
For `Cc1ccc(SCC(=O)Nc2cccc(-c3nnc(-c4ccco4)o3)c2)cc1`, the inhibition was 23.1% (inactive).
For `CCOC(=O)c1c(-c2ccccc2)oc2ccc(O)c(CN3CCCC3)c12`, the inhibition was -1.6% (inactive).
`COc1ccc(C2c3ccc(O)cc3Oc3ncn4nc(-c5ccncc5)nc4c32)cc1OC` (stereo unspecified) was tested, and the inhibition was 5.3% (inactive).
`COc1cc(C(=O)NCC(=O)OCC(=O)c2ccc[nH]2)cc(OC)c1OC` was tested, and the inhibition was -22.9% (inactive).
With `O=C(O)c1ccc(/C=N/NC(=O)c2cc(-c3ccc4c5c(cccc35)CC4)n[nH]2)cc1` the inhibition was 4% (inactive).
In the case of `COc1ccc(OC)c(/C=C/C(=O)Nc2cccc(S(=O)(=O)N3CCCC3)c2)c1`, the inhibition was -3.3% (inactive).
With `CCN(c1cccc(C)c1)S(=O)(=O)c1ccc2c(c1)oc(=O)n2C` the inhibition was 1.9% (inactive).
For `O=C(Nc1ccc(F)cc1F)c1c(C(F)(F)F)ccnc1Oc1cccc(C(F)(F)F)c1`, the inhibition was 6.9% (inactive).
`O=C(NCCNC(=O)c1cc(Cl)ccc1Cl)c1ccccn1` was tested, and the inhibition was 3.4% (inactive).
With `CCc1nnc(NS(=O)(=O)c2ccc(NC(=O)/C=C/C(=O)O)cc2)s1` the inhibition was 6.6% (inactive).
In the case of `Cc1c(Br)cc(C(=O)NCCCN2CCOCC2)c(C)c1C`, the inhibition was -19.3% (inactive).
With `O=C(NC1CCCC1)C(c1cccnc1)N(C(=O)c1ccco1)c1cccc(F)c1` (stereo unspecified) the inhibition was -23.3% (inactive).
For `CCOC(=O)C(C(=O)OCC)c1cc(Br)c2noc3c2c1C(=O)c1ccccc1-3`, the inhibition was -10.2% (inactive).
`Cc1ccc(NC(=S)N(CCCN2CCOCC2)Cc2cccs2)c(C)c1` was tested, and the inhibition was 25.2% (inactive).
`COc1ccc(Cl)cc1C(=O)NCCN(C)C` was tested, and the inhibition was -0.9% (inactive).
`CCc1nonc1NC(=O)c1oc2ccccc2c1C` was tested, and the inhibition was 10% (inactive).
In the case of `CCOC(=O)c1[nH]c2ccc(Cl)cc2c1NC(=O)/C=C/c1ccc2c(c1)OCO2`, the inhibition was -10.3% (inactive).
`Cc1c(-n2c(SC(C)C(=O)NC(N)=O)nc3ccccc3c2=O)c(=O)n(-c2ccccc2)n1C` (stereo unspecified) was tested, and the inhibition was -4.9% (inactive).
With `CCOC(=O)c1c(C)n(C)c2ccc(OC)c(NC(=O)CN3CCC(C(=O)OCC)CC3)c12` the inhibition was -6.7% (inactive).
`COc1ccccc1NC(=O)CN1CCN(C2c3ccccc3-c3ccccc32)CC1` was tested, and the inhibition was 59.8% (inactive).
In the case of `COC(=O)C1=C(C)N(Cc2ccccc2)C(=NCCCCO)N[C@H]1c1ccccc1`, the inhibition was -6.4% (inactive).
For `CCOCc1nnc(NC(=O)c2cc(OC)c(OC)cc2[N+](=O)[O-])s1`, the inhibition was 1.7% (inactive).
In the case of `Cc1c([C@H]2[C@@H](CC#N)C2(C)C)c2ccccc2n1C`, the inhibition was -0.3% (inactive).
With `C=C(c1ccc(OC)cc1)c1ccc(OC)cc1` the inhibition was -8% (inactive).
`O=C(N1CCN(c2ccc(F)cc2)CC1)C12CC3CC(CC(C3)C1)C2` was tested, and the inhibition was 1.6% (inactive).
With `CCCc1nc2c(=O)n(C)c(=O)nc-2n(C)n1` the inhibition was -5.2% (inactive).
With `O=C(c1cccnc1)N1CCN(C(=O)c2cccc(Cl)c2)CC1` the inhibition was -12.2% (inactive).
For `CN1CCN(C(=O)c2cnn(-c3ccccc3)c2NC(=O)c2ccccc2Br)CC1`, the inhibition was 2.7% (inactive).
`Cc1ccccc1C(=O)Nc1ccc(S(=O)(=O)Nc2onc(C)c2C)cc1` was tested, and the inhibition was 6.6% (inactive).
With `Cn1nnc2c(N3CCCCC3)nccc21` the inhibition was 14.8% (inactive).
In the case of `CCc1nnc(NS(=O)(=O)c2ccc(NC(=O)Nc3ccc(OC)cc3)cc2)s1`, the inhibition was -0.7% (inactive).
With `CC(C)(C)c1ccc(-c2c(C(=O)O)c(C(=O)O)c3n2CSC3)cc1` the inhibition was -9.4% (inactive).
For `CCn1ncc(C(=O)Nc2cccc(Cl)c2)c1C`, the inhibition was 3.9% (inactive).
With `O=C(COc1ccccc1F)NCC(c1ccco1)N1CCCC1` (stereo unspecified) the inhibition was 24.1% (inactive).
For `COc1cc(S(=O)(=O)N2CCC(C(N)=O)CC2)c(C)cc1C`, the inhibition was -8.6% (inactive).
With `CCOc1ccc(NC(=O)c2ccccc2OCC(=O)c2ccc(C)cc2)cc1` the inhibition was -16% (inactive).
For `Cc1cccn2c(=O)c3cc(C(=O)NCc4ccco4)c(=N)n(C(C)C)c3nc12`, the inhibition was 45.5% (inactive).
With `CCCCC(=O)N(Cc1ccc(F)cc1)C1CCS(=O)(=O)C1` (stereo unspecified) the inhibition was -2.9% (inactive).
In the case of `CCc1nc(N2CCN(C(=O)c3ccco3)CC2)c2c3c(sc2n1)CCCC3`, the inhibition was 7.3% (inactive).
`Cc1ccc(C)c(-c2cc(C(=O)Nc3sc(C)c(C)c3C(N)=O)c3ccccc3n2)c1` was tested, and the inhibition was 18% (inactive).
In the case of `COc1cc(C2c3c(oc4ccc(C)cc4c3=O)C(=O)N2c2cc(C)ccn2)cc(OC)c1OC` (stereo unspecified), the inhibition was 17.6% (inactive).
In the case of `CCCCOc1ccc(-c2nnn(CC(=O)NCCc3c[nH]c4ccccc34)n2)cc1`, the inhibition was 4% (inactive).
In the case of `Cc1ccccc1NC(=O)Nc1cc(S(N)(=O)=O)ccc1C`, the inhibition was -2.7% (inactive).
In the case of `COc1ccc(C(=O)NC(C)Cc2cnccn2)cc1OC1CCN(C(C)C)CC1` (stereo unspecified), the inhibition was 18.7% (inactive).
In the case of `CN1Cc2c(N3CCOCC3)nc3sc(C(=O)c4ccccc4)c(N)c3c2CC1(C)C`, the inhibition was 1.2% (inactive).
With `COC(=O)c1c(NC(NC(=O)C(C)C)C(Cl)(Cl)Cl)sc2c1CCCC2` (stereo unspecified) the inhibition was 76.3% (active).
In the case of `CCOc1ccccc1NC(=O)Nc1ccc(Br)cn1`, the inhibition was 13.3% (inactive).
`CCOc1ccc2oc(C(=O)NCC(C)(C)CN(C)C)c(C)c2c1` was tested, and the inhibition was 13% (inactive).
With `CC(C)C[C@H](NC(=O)Nc1ccccc1F)C(=O)O` the inhibition was 2.2% (inactive).
In the case of `COC(CNC(=O)c1ccc2c3c(onc13)-c1ccccc1C2=O)OC`, the inhibition was 99.4% (active).
`Cc1cccc(N=Nc2c(C)[nH]n(C(N)=S)c2=O)c1C` was tested, and the inhibition was 10.8% (inactive).
For `O=C(N/N=C/c1ccc(Cl)c([N+](=O)[O-])c1)c1cc(-c2ccc3c4c(cccc24)CC3)n[nH]1`, the inhibition was 76.6% (active).
With `Brc1ccc(-c2nnc(Cc3ccccc3)o2)cc1` the inhibition was -5.2% (inactive).
With `O=S(=O)(c1ccccc1)N1CCCc2ccccc21` the inhibition was 0.9% (inactive).
In the case of `COc1ccc(/C=C2\SC(N)=NC2=O)cc1`, the inhibition was -7% (inactive).
`Cc1ccc(-c2csc3ncnc(Oc4cccc5ccc(C)nc45)c23)cc1` was tested, and the inhibition was 3.8% (inactive).
With `COc1ccc(S(=O)(=O)n2nc(-c3cc(OC)c(OC)c(OC)c3)cc2N)cc1OC` the inhibition was -6.7% (inactive).
With `CCOC(=O)c1cnc(SC)nc1Oc1cccc(NC(=O)c2cccc(Cl)c2Cl)c1` the inhibition was 9.1% (inactive).
For `O=C(O)CNS(=O)(=O)c1ccc(F)cc1`, the inhibition was 0.5% (inactive).
For `CC(=O)c1ccc(NC(=O)COc2ccccc2C(=O)Nc2ccc(C)cn2)cc1`, the inhibition was 10% (inactive).
In the case of `N=c1c2c3c(sc2ncn1CCN1CCOCC1)CCCC3`, the inhibition was 18.2% (inactive).
In the case of `O=C(Nc1ccc(N2CCOCC2)cc1)c1cc(-c2ccncc2)nc2ccccc12`, the inhibition was 15.8% (inactive).
For `CC(=NCCc1ccccc1)C1=C(O)COC1=O`, the inhibition was 13.7% (inactive).
With `O=C(/C=C/c1cccc(Br)c1)NCC1CCCCC1` the inhibition was -3.3% (inactive).
In the case of `O=C(c1cccc(Oc2ccc([N+](=O)[O-])cc2Cl)c1)N1CCOCC1`, the inhibition was -4.4% (inactive).
For `COc1ccccc1N1CCN(C2=Nc3cccc4cccc2c34)CC1`, the inhibition was 95.5% (active).
`COc1cccc(-n2c(=O)c3sccc3n(CC(=O)NC3CCCCC3)c2=O)c1` was tested, and the inhibition was -10.7% (inactive).
`N#CC(c1ccccn1)c1ncc(C(F)(F)F)cc1Cl` (stereo unspecified) was tested, and the inhibition was 3.6% (inactive).
With `c1ccc(OCCOc2ccccc2-c2nnco2)cc1` the inhibition was -6.8% (inactive).
`COc1cc(-c2cc(C(=O)Nc3ccccc3N3CCOCC3)c3ccccc3n2)cc(OC)c1OC` was tested, and the inhibition was 17.1% (inactive).
With `CC(C)(C)c1ccc(CN2C3=NCCCN3c3ccccc32)cc1` the inhibition was 29.1% (inactive).
`CC(C)(C)c1nn(-c2ccccc2)c2[nH]c(=O)c(CNCc3ccco3)cc12` was tested, and the inhibition was 39.5% (inactive).
With `COc1cccc(NC(=O)CN(C)CC(=O)Nc2cccc(C(F)(F)F)c2)c1` the inhibition was -8.3% (inactive).
`CCCN1C(=O)/C(=C/c2c(N3CCNC(=O)C3CC(=O)OC)nc3c(C)cccn3c2=O)SC1=S` (stereo unspecified) was tested, and the inhibition was 46.4% (inactive).
For `O=C(CSc1n[nH]c(-c2cc(Cl)ccc2Cl)n1)NCCN1C(=O)CSC1=O`, the inhibition was 2.2% (inactive).
In the case of `CCOC(=O)C1=NN(N=O)C2(CC(=O)N(c3cc(C)cc(C)c3)C2=O)C1` (stereo unspecified), the inhibition was 8.8% (inactive).
In the case of `CN(NC(=O)CN1C(=O)c2ccccc2C1=O)C1=NS(=O)(=O)c2ccccc21`, the inhibition was -1.6% (inactive).
`O=C1NC(=O)N(Cc2ccccc2F)C1=O` was tested, and the inhibition was -13.9% (inactive).
`Cc1ccc(S(=O)(=O)N(C)c2ccc(C(=O)NCc3cccnc3)cc2)cc1` was tested, and the inhibition was 11.2% (inactive).
With `CCOC(=O)c1c(CN(C)C)n(-c2ccccc2)c2cc(Br)c(OC)cc12` the inhibition was -15.4% (inactive).
In the case of `CCC(NS(=O)(=O)c1ccc2c(c1)NC(=O)C(C)C(=O)N2)c1cccs1` (stereo unspecified), the inhibition was 1% (inactive).
